Experimental findings from PubChem BioAssay (NCI) are described below.

Structures are written as SMILES. The panel holds about 83,000 compounds, 20% with a hit somewhere; the sample as a whole holds those more often.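 Interpretation: 100, growth as untreated; towards 0, rising growth inhibition; 0, no net growth; 0 to -100, cell death. Compounds scoring below 10 were considered active.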 Values without a mark were called inactive. Activity calls are given as the source filed them.

The experiment has as its system HCT-15 colon. As to the kind of experiment: NCI-60 one-dose screen, 48 h (100 = growth as untreated, 0 = no growth, -100 = all killed). The following applies: 10 µM unless noted.
As to `O=C(Nc1ccc2c(c1)OCO2)C(=O)c1c[nH]c2cc(F)ccc12`, the growth was 57.2%. As for `O=C(Nc1cccc(-n2cc(-c3ccncc3)c(-c3ccc(Cl)c(O)c3)n2)c1)Nc1cc(C(F)(F)F)cc(C(F)(F)F)c1`, the figure is -7.23% (active); as for `N/C(=N\C(N)=N\c1nc2ccccc2s1)c1ccncc1`, 35.3%. As for `O=S(=O)(NCCNc1nccc(-c2c(-c3cccc(O)c3)nc3sccn23)n1)c1ccc(F)cc1`, the figure is 81%; as for `CN1C(=O)N(C)C2C1NN=c1s/c(=C\c3cccnc3)c(=O)n12` (stereo not drawn), 42.2%.

Take `CN1CCN(Cc2ccc(NC(=O)c3cncc(C#Cc4cnc(N)c5ccncc45)c3)cc2C(F)(F)F)CC1`: the growth is 10.9%.

With `O=C(Nc1ccncc1)C(=O)c1cn(S(=O)(=O)c2ccc(Br)cc2)c2ccccc12`, the growth is 31%. As for `CN(C)CCCN(c1nc(C(Cl)(Cl)Cl)ns1)c1nc(C(Cl)(Cl)Cl)ns1`, the growth was 41.2%.

On to `COc1ccc(-c2nc3sc(-c4cc(OC)c(OC)c(OC)c4)nn3c2/C=C2/C(=O)Nc3ccc(F)cc32)cc1`, for which the growth is -3.94% (active).

For the molecule `Cc1ccc(S(=O)(=O)NCCNc2cc(-c3cn(C(C)(C)C)nc3-c3cccc(O)c3)ccn2)cc1`, the growth was 31.1%. Under `COc1cccc(/C=C2\Oc3cc(OCCCN4CCCC4)ccc3C2=O)c1` stands 19.3%.

As to `COc1ccc(Nc2[nH]n3c(=O)cc(-c4ccccc4)nc3c2C(=O)Nc2ccc(C)cc2)c(OC)c1`, the growth was 89.6%. For `Cc1ccc(S(=O)(=O)c2nc(-c3ccccc3)oc2S(C)(=O)=O)cc1`, the growth was -14.2% (active).
